Hit rate of the full screen: of about 91,000 compounds, about 290 (0.32%) were called active. Not shown: some 7% with an inconclusive outcome. Calls follow the shape of the dose curve; as a rule, active = well fitted inhibition curve with a large enough effect; inconclusive = small, poorly fitted or top-dose-only effect; inactive = no such curve, though single readings can be large or run the other way. Only a selection was taken, and actives are over-represented in it overall.
Target: Single-stranded DNA cytosine deaminase (Homo sapiens) (UniProt Q9GZX7)
Sequence (Q9GZX7 whole entry, looked up): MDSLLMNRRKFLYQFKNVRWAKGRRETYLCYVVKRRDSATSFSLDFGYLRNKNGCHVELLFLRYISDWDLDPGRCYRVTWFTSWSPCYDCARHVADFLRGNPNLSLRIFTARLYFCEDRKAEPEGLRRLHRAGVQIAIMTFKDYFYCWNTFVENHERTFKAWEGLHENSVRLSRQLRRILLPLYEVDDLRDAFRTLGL
Test: Primary qHTS assay for inhibitors of Activation Induced Cytidine Deaminase (AID): AID signal; also: nearly all actives have a fitted effect of over 25% in size
Details: AID deamination FRET fluorescence, UDG-coupled, 4 h; series mostly up to 115 µM; activity change, negative = inhibition: at the top concentration
Excerpt: Assay Provider (PI) Patricia Gearhart Ph.D.
National Institute on Aging
National Institute of Health (NIH), Bethesda, MD
Assay Provider (PI) Rahul Kohli Ph.D.
Perelman School of Medicine
University of Pennsylvania, Philadelphia, PA
Activation-Induced Deaminase (AID) is a cytosine deaminase which converts cytosine into uracil within stretches of ssDNA. The presence of uracil in DNA initiates a cascade of mutagenic DNA repair to introduce point mutations and DNA double strand breaks. Specific targeting of AID to the immunoglobulin heavy chain loci (Igh) promotes mutagenesis in the antibody variable region for somatic hypermutation (SHM) or switch regions leading to class switch recombination (CSR). However, AID also plays a role in accumulating unnecessary mutations across the genome. Mis-targeting of AID results in the initiation of tumor development and leads to greater drug resistance among cancer cells when continually expressed. To identify an AID inhibitor, a small molecule library will be screened in collaboration with NCATS core facility at NIH. To confirm biological function, inhibitors will be examined in an in vitro murine B-cell activation assay and subsequent secondary validation screens. Top molecules will be further screened to identify inhibitory efficacy against a wild type primary splenocytes assay. Using these approaches, we hope to identify a small molecule with great efficacy and low toxicity for use as a molecular probe to further characterize AID's intricacies, or even as a therapeutic.
A FRET based analysis of cytosine deamination, was developed to identify potential inhibitors of AID catalytic activity. This screen has two signal output, Read 1 evaluates the AID inhibition response. The second readout (Read 2) evaluates UDG response and is uses as a counterscreen to exclude false positive inhibitors. Inhibition in AID and inactivity in the UDG signal is the desired outcome for this assay.
SEQUENCE No. (e.g., 1, 2, 3, etc.); […] (e.g., Cells, Incubation, Reagent, etc.); VALUE; DESCRIPTION
1a; Reagent; 3 uL; [4/3x] 1 uM AID/2.67 U/mL UDG
1b; Reagent; 3 uL; 2 U/mL UDG
1c; Reagent; 3 uL; 1 uM AID
2a; Compound; 46 nL; Follow-up plates (0.64 uM - 10 mM)
2b; Control; 46 nL; ATA ([…] - 10 mM)
3; Time; 10 min; incubation at room temperature
5; Time; 4 hr; incubation at room temperature
6; Reagent; 4 uL; [2x] 250 mM NaOH
7; Time; 15 sec; centrifuge at 1000 rpm
8; Time; 30 min; incubation at room temperature
9a; Detection; fluorescence (Read 1: AID); EnVision (PerkinElmer) plate reader, 540 excitation and 590 emission filters
9b; Detection; fluorescence (Read 2: UDG); EnVision (PerkinElmer) plate reader, 560 excitation and 665 emission filters
NOTES (numbers refer to sequence above)
1a; Reagents were dispensed in a medium-binding black solid-bottom Greiner plates (789176F) using a BioRptr liquid dispenser. Dispense 3 uL of [4/3x] 1 uM AID (provided by Kohli lab) and [4/3x] 2 U/mL UDG (NEB M0280L) into columns 1, 2, 5 to 48.
1b; Dispense 3 uL of [4/3x] 2 U/mL UDG into column 3.
1c; Dispense 3 uL of [4/3x] 1 uM AID into column 4.
2a; Compound (7-points [uM] (0.64; 3.2; 16; 80; 400; 2,000; 10,000; 20,000) double pin-transferred (Dip Factor = 2) using the Kalypsys (Wako USA) pintool equipped with a 1536 pinhead for a final concentration range of 7.32 nM - 114 uM. […]
9a; Fluorescence signal (column label AID) was read using the EnVision plate reader. […]
% is scaled to controls: 0 for no effect and ±100 for the full control effect; potency is read from the fitted curve at half-maximal effect.

Structure (SMILES) | Potency | activity change, negative = inhibition
O=C(O)CCS(=O)(=O)C(Cl)Cl | – | 2.04% (inactive)
COc1cccc(CNCCc2ccccc2)c1 | – | 0.963% (inactive)
CC(=O)c1c(O)c(C)c(O)c(Cc2c(O)c3c(c(C(=O)/C=C/c4ccccc4)c2O)OC(C)(C)C=C3)c1O | 28.2 µM (active) | –
COC1CC(OC2CCC3(C=O)[C@H]4CCC5(C)C(C6=CC(=O)OC6)CCC5(O)[C@@H]4CCC3(O)C2)OC(C)C1O (stereo not given in full) | – | 5.64% (inactive)
Cc1cccc2c(CCN)c[nH]c12 | – | 1.94% (inactive)

Reference: PubChem BioAssay AID1347428 (National Center for Advancing Translational Sciences (NCATS), 2020)
